Laboratory results taken from the supplement of paper PMC10981050.
Where “and” joins values, the source holds several entries; their conditions need not be identical. Equal values may be shown once. Where a name gives a salt, the structure may show the parent alone.

Experiments:
Assay in all cases: cell viability relative to vehicle control; higher = less cytotoxic
Conditions in all cases: 10 µM
K562 = test system: K562
Summary of the method: (§1)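 Mutant clones made by CRISPR editing and their isogenic wild-type counterparts, from four leukaemia lines, were exposed to a single 10 µM dose of each library compound for 48 h. The supernatant was then removed and CellTiter-Glo luminescence was read. Viability was reported as percent of the on-plate vehicle control.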

MARIMO = test system: MARIMO
Summary of the method: as §1

MOLM14 = test system: MOLM14
Summary of the method: as §1

OCI-AML2 = test system: OCI-AML2
Summary of the method: as §1

Structure (SMILES) | cell viability (K562; SRSF2 genotype: SRSF2 P95H/wt) | cell viability (K562; SRSF2 genotype: SRSF2 wt/wt) | cell viability (MARIMO; SRSF2 genotype: SRSF2 P95H/wt) | cell viability (MARIMO; SRSF2 genotype: SRSF2 wt/wt) | cell viability (MOLM14; SRSF2 genotype: SRSF2 P95H/wt) | cell viability (MOLM14; SRSF2 genotype: SRSF2 wt/wt) | cell viability (OCI-AML2; SRSF2 genotype: P95H/wt) | cell viability (OCI-AML2; SRSF2 genotype: wt/wt)
COc1cc(-n2c(=S)[nH]c3ccccc3c2=O)c(Cl)cc1Cl [Mdivi-1] | 91.9% and 96.6% | 94.2% | 90.7% | 95.2% | 91% | 102% | 109% | 116%
CCN1CC2(OC(=O)c3ccccc3NC(C)=O)CCC(OC)C34C1C(CC23)C1(O)CC(OC)C2CC4C1(O)C2OC (configuration not stated) [Lappaconitine] | 99.3% and 109% | 100% | 108% | 103% | 103% | 105% | 111% | 91.9%
C[C@H]1CC[C@]2(NC1)O[C@H]1C[C@H]3[C@@H]4CC[C@H]5C[C@@H](O)CC[C@]5(C)[C@H]4CC[C@]3(C)[C@H]1[C@@H]2C [Tomatidine] | 92.3% and 92% | 90.7% | 86.8% | 94.8% | 90.7% | 93.3% | 96.5% | 93.5%
COc1cc2c3c(c1OC)-c1ccccc1C[C@H]3N(C)CC2 [Nuciferine] | 102% and 108% | 102% | 102% | 108% | 102% | 104% | 96.3% | 106%
O=C(O[C@H]1C[N+]2(CCCOc3ccccc3)CCC1CC2)C(O)(c1cccs1)c1cccs1 [Aclidinium Bromide] | 104% and 98.9% | 101% | 108% | 111% | 103% | 106% | 106% | 106%
COC(=O)C1=CCCN(C)C1 [Arecoline HBr] | 93.5% and 96.8% | 97.5% | 96% | 99% | 97.4% | 99.9% | 92% | 106%
O=c1[nH]c2ccccc2n1C1CCN(Cc2ccc(-c3[nH]c4cc5ncnc5cc4nc3-c3ccccc3)cc2)CC1 | 56.9% and 65.9% | 61.7% | 66.5% | 76.2% | 53.6% | 43.6% | 48.8% | 47.9%
CN1CC=C(c2ccccc2)CC1 [MPTP hydrochloride] | 100% and 99.7% | 102% | 107% | 111% | 103% | 105% | 92.5% | 108%
Cc1ccccc1-n1c(Cn2ncc3c(N)ncnc32)nc2cccc(C)c2c1=O | 93.5% and 98.8% | 91.3% | 90.7% | 93.7% | 81.9% | 81.3% | 81.5% | 83.9%
NCC(O)c1ccc(O)cc1 (racemic) [(+,-)-Octopamine HCl] | 91.4% and 95.7% | 97.6% | 96.5% | 96.5% | 99.5% | 96.8% | 93.1% | 97.3%
COc1cc(C2OCC3C(c4cc(OC)c(OC5OC(CO)C(O)C(O)C5O)c(OC)c4)OCC23)cc(OC)c1OC1OC(CO)C(O)C(O)C1O (configuration not stated) [Eleutheroside E] | 104% and 98.2% | 101% | 97.3% | 97.9% | 98.5% | 107% | 102% | 112%
ClC(Cl)=C(c1ccc(Cl)cc1)c1ccc(Cl)cc1 | 103% and 96.8% | 106% | 89.6% | 99.1% | 96.8% | 105% | 100% | 108%
CC(=O)OCC1=C(C(=O)O)N2C(=O)C(N)C2SC1 (configuration not stated) [7-Aminocephalosporanic acid] | 107% and 103% | 102% | 101% | 108% | 111% | 107% | 109% | 110%
COC(=O)Nc1nc2ccccc2[nH]1 [Carbendazim] | 35% and 44.4% | 51.9% | 36.2% | 31.8% | 58.5% | 49% | 60.5% | 52.2%
CC[C@H]1CN2CC[C@]3(C(=O)Nc4ccccc43)[C@@H]2C[C@@H]1/C(=C\OC)C(=O)OC [Rhynchophylline] | 93.2% and 97.5% | 89.5% | 80.4% | 77.7% | 88.9% | 88.3% | 86.7% | 88.5%
CN1C2CCC1CC(O)C2 (configuration not stated) [Tropine] | 105% and 98.9% | 97.2% | 104% | 110% | 99.5% | 103% | 94.5% | 108%
CC(NC(C)(C)C)C(=O)c1cccc(Cl)c1 (configuration not stated) [Amfebutamone (Bupropion) HCl] | 86.7% and 90.3% | 95.6% | 87.9% | 94.1% | 95.1% | 95.6% | 93.1% | 90.5%
Nc1ncnc2c1ccn2[C@@H]1O[C@H](CO)[C@@H](O)[C@H]1O [Tubercidin] | 4.16% and 3.19% | 3.9% | 1.78% | 1.63% | 0.87% | 1.22% | 0.61% | 0.99%
C[C@@]12C[C@@H](c3ccoc3)OC(=O)[C@@H]1CC[C@]1(C)[C@H]2[C@@H]2C=C[C@@]1(O)C(=O)O2 [Columbin] | 104% and 96.4% | 102% | 99% | 106% | 108% | 100% | 104% | 103%
COC1=C[C@@H]2[C@@H]3Cc4ccc(OC)c(O)c4[C@]2(CCN3C)CC1=O [Sinomenine hydrochloride] | 104% and 105% | 97.9% | 102% | 101% | 98.5% | 101% | 103% | 109%

Structure (SMILES) | cell viability (K562; SRSF2 genotype: SRSF2 P95H/wt) | cell viability (K562; SRSF2 genotype: SRSF2 wt/wt) | cell viability (MARIMO; SRSF2 genotype: SRSF2 P95H/wt) | cell viability (MARIMO; SRSF2 genotype: SRSF2 wt/wt) | cell viability (MOLM14; SRSF2 genotype: SRSF2 P95H/wt) | cell viability (MOLM14; SRSF2 genotype: SRSF2 wt/wt) | cell viability (OCI-AML2; SRSF2 genotype: P95H/wt) | cell viability (OCI-AML2; SRSF2 genotype: wt/wt)
COC1CC(OC2CCC3(C)C4CCC5(C)C(C6=CC(=O)OC6)CCC5(O)C4CCC3(O)C2)OC(C)C1OC1OC(CO)C(O)C(O)C1O (configuration not stated) [Periplocin] | 8.96% and 10.7% | 11.7% | 11.5% | 4.97% | 3.28% | 0.9% | 1.16% | 4.41%
CCCCCc1cc(O)cc(O)c1 [Olivetol] | 102% and 99.9% | 110% | 87.2% | 96.8% | 101% | 107% | 111% | 112%
COC1=C[C@]23CCCN2CCc2cc4c(cc2[C@@H]3[C@@H]1O)OCO4 [Cephalotaxine] | 91.4% and 93.8% | 93.5% | 91% | 93.2% | 96.1% | 96.5% | 90.8% | 91.4%
Cn1c(CCCC(=O)O)nc2cc(N(CCCl)CCCl)ccc21 [Bendamustine HCL] | 97.2% and 96.8% | 96.3% | 94.5% | 104% | 86.3% | 97.8% | 66.5% | 83%
CC(C)=CCCC(C(=O)O)C1CCC2(C)C3=C(CCC12C)C1(C)CCC(=O)C(C)(C)C1CC3 (stereo not drawn) [Beta-Elemonic] | 96% and 89.7% | 87.7% | 92.7% | 99% | 88.8% | 93.1% | 100% | 101%
COc1cc(C)[nH]c(=O)c1CNC(=O)c1c(C)n([C@H](C)C2CCN(CC(F)(F)F)CC2)c2ccccc12 | 103% and 99% | 110% | 103% | 110% | 97.2% | 95.3% | 103% | 109%
CC(C)(C)c1cc(C=C(C#N)C#N)cc(Br)c1O | 84.3% and 86.2% | 78% | 94.2% | 99.3% | 93.5% | 100% | 80.5% | 89.6%
C=C[C@@H]1C2=CCOC(=O)C2=CO[C@H]1O[C@@H]1O[C@H](CO)[C@@H](O)[C@H](O)[C@H]1O [Gentiopicroside] | 97.2% and 95.7% | 96.3% | 94.5% | 99% | 98.5% | 104% | 94% | 108%
COc1ccc2c(c1OC)CN1CCc3cc4c(cc3C1C2)OCO4 (configuration not stated) [Tetrahydroberberine] | 86.9% and 87% | 81.9% | 69.8% | 85% | 81.2% | 86.6% | 73% | 72.8%
COc1cc(OC)c(OC)cc1C=O [Asaraldehyde (Asaronaldehyde)] | 110% and 107% | 106% | 100% | 114% | 110% | 105% | 102% | 105%
CC(C)=CCCC(C)(O)C1CCC2(C)C1C(O)CC1C3(C)CCC(O)C(C)(C)C3C(OC3OC(CO)C(O)C(O)C3O)CC12C [(20R)-Ginsenoside Rh1] | 101% and 98.6% | 103% | 111% | 98.8% | 115% | 107% | 107% | 108%
C=C(C)[C@H]1Cc2c(ccc3c2O[C@@H]2COc4cc(OC)c(OC)cc4[C@@H]2C3=O)O1 [Rotenone (Barbasco)] | 12.8% and 22.4% | 23.4% | 5.86% | 10.5% | 15.6% | 3.2% | 9.69% | 13.8%
CC1(C)C(=O)N(c2ccc(C#N)c(C(F)(F)F)c2)C(=O)N1CCCCO | 89% and 95% | 92.3% | 91.5% | 103% | 93.5% | 104% | 88.6% | 96.6%
Cc1cc(C(C#N)c2ccc(Cl)cc2)c(Cl)cc1NC(=O)c1cc(I)cc(I)c1O (configuration not stated) [Closantel] | 95% and 92.2% | 92.3% | 102% | 108% | 99% | 100% | 92.4% | 110%
CN(C)[C@@H]1C(=O)C(C(N)=O)=C(O)[C@@]2(O)C(=O)C3=C(O)c4c(O)cccc4[C@@](C)(O)[C@H]3[C@H](O)[C@@H]12 [Oxytetracycline dihydrate] | 98.3% and 102% | 101% | 104% | 100% | 97.6% | 103% | 103% | 92.6%
CC[C@]12C=CCN3CC[C@]4(C(=C(C(=O)OC)C1)Nc1ccccc14)[C@@H]32 [Tabersonine] | 17.7% and 27% | 30.1% | 19.1% | 18.7% | 11.3% | 4.06% | 7.01% | 14.7%
CCCN1C[C@H](CSC)C[C@@H]2c3cccc4[nH]cc(c34)C[C@H]21 [Pergolide mesylate] | 86.1% and 87.8% | 89.7% | 91.7% | 103% | 69.6% | 83.5% | 84% | 93.1%
CC(C)N(CCC(C(N)=O)(c1ccccc1)c1ccccn1)C(C)C (configuration not stated) [disopyramide phosphate] | 98.9% and 108% | 106% | 104% | 109% | 104% | 104% | 107% | 96.2%
Cc1sc2c(c1C)C(c1ccc(Cl)cc1)=N[C@@H](CC(=O)OC(C)(C)C)c1nnc(C)n1-2 | 53.8% and 59.9% | 61.5% | 22.3% | 30.9% | 15.9% | 11.6% | 17.5% | 30.2%
